Common to all, as to assay: NCI-60 one-dose screen, 48 h (100 = growth as untreated, 0 = no growth, -100 = all killed)
Holding throughout (conditions): 10 µM

The subject of experiment [1] is HCT-15 colon.
For experiment [2], the system named is HT29 colon.
Experiment [3] relates to SNB-75 CNS.
In experiment [4] the test system is SNB-19 CNS.
Experiment [5] deals with U251 CNS.
For experiment [6], the system named is PC-3 prostate.
For experiment [7], the system named is SK-MEL-5 melanoma.
Experiment [8] concerns UACC-62 melanoma.
For experiment [9], the system named is LOX IMVI melanoma.
Experiment [10] has as its system SK-MEL-28 melanoma.

We go through 26 compounds from PubChem BioAssay (NCI).

About 83,000 compounds went through this panel and 20% of them were active in at least one assay; those are over-represented in the sample as a whole.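 Interpretation: 100, growth as untreated; towards 0, rising growth inhibition; 0, no net growth; 0 to -100, cell death. Compounds scoring below 10 were considered active.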 Unmarked numbers belong to inactive results. Calls of active or inactive are those of the source.

Consider `NC1=NC(c2ccc(Cl)cc2)C2=C(N1)/C(=C/c1ccc(Cl)cc1)CCC2` (stereo not given), for which the growth was 58.3% in experiment [1]; 7.71% (active) in [2]; 87.3% in experiment [3]; 85.7% in experiment [4]; 13.9% in experiment [5]; 79.5% in experiment [6]. Besides, the growth in [7] was 87.5%; in [8], 74.4%; in experiment [9], -69.6% (active); in experiment [10], 99.2%.

For `OCC1OC(n2ccc3c(NO)ncnc32)C(O)C1O` (stereo not given), the growth in [1] is -37.6% (active); in experiment [2], -1.97% (active); in experiment [3] it was -24.2% (active); in experiment [4] it was -0.974% (active); in experiment [5] it was 0.0054% (active); in [6], -7.72% (active). The growth in [7] is -90.8% (active); in [8] it was -88.8% (active); in experiment [9], -45.3% (active); in experiment [10], -47.5% (active).

For `OC(CNc1ccnc2cc(Cl)ccc12)CNC1CCCCC1` (stereo not given), the growth in [1] is 75.6%; in [2] it was 31.3%; in experiment [3] it was 87.4%; in [4] it was 100%; in experiment [5], 63.1%; in [6] it was 69.4%. Also, the growth in experiment [7] is 15.3%; in experiment [8] it was 61.4%; in experiment [9], 73%; in experiment [10] it was 23.3%.

Regarding `CN1CCN(CC(=O)Nc2cccc(-n3cc(-c4ccncc4)c(-c4ccc(Cl)c(O)c4)n3)c2)CC1`, the growth in experiment [1] was 40.5%; in experiment [2], 4.08% (active); in experiment [3], 30.5%; in experiment [4], 55.5%; in [5] it was 30.8%; in [6], 26.6%. Also, the growth was 27.3% in experiment [7], 48.3% in experiment [8], 14.6% in experiment [9] and 60.8% in experiment [10].

`CN1CCN(c2cc3c(cc2F)c(=O)c(C(=O)O)cn3-c2ccc(F)cc2)CC1`: the growth was 99.2% in experiment [1]; 91.2% in experiment [2]; 55.2% in [3]; 98.2% in experiment [4]; 106% in experiment [5]; 90.4% in experiment [6]. Moreover, the growth is 95.5% in [7], 90.2% in [8], 84.7% in experiment [9] and 105% in experiment [10].

Consider `Cc1n[nH]c(C)c1N=Nc1cccc2c1C(=O)c1ccccc1C2=O`, for which the growth in experiment [1] is 78.4%; in experiment [2] it was 96.8%; in [3], 95.1%; in [4], 93.1%; in experiment [5], 92.4%; in experiment [6], 90.5%. The growth in experiment [7] is 93.1%; in experiment [8] it was 89.5%; in [9], 69.8%; in experiment [10], 113%.

Regarding `O=S(=O)(O)c1cccc(Nc2ccc3ccccc3c2)c1`, the growth in experiment [1] was 110%; in experiment [2], 99%; in [3] it was 78.2%; in [4], 96.3%; in [5], 95.5%; in [6], 79%. Further, the growth in [7] is 99%; in experiment [8], 88.1%; in experiment [9] it was 93.4%; in [10], 108%.

`S=c1cnc2ccccc2[nH]1`: the growth in experiment [1] was 102%; in experiment [2], 93.7%; in [3] it was 86.5%; in [4], 109%; in experiment [5], 95.5%; in experiment [6] it was 86.1%. The growth is 97.6% in [7], 98.8% in experiment [8], 94.3% in [9] and 108% in [10].

As to `COc1cc2cc(Oc3ccc(NC(=O)Nc4ccc(Cl)c(Cl)c4)cc3)c(C)nc2cc1OC`, the growth is 18.9% in experiment [1]; 10.9% in experiment [2]; 22.4% in experiment [3]; 28.6% in experiment [4]; -32.3% (active) in experiment [5]; 4.12% (active) in [6]. Also, the growth in [7] is -35% (active); in [8], 20.4%; in [9] it was 23.1%; in experiment [10], 44.6%.

As for `CN1CCN(CCCn2c(=O)c3sc4ncccc4c3n3nnc(-c4ccccc4)c23)CC1`, the growth in experiment [1] is 7.72% (active); in experiment [2], -54.1% (active); in experiment [3] it was -24.7% (active); in experiment [4], 23.3%; in [5], -81.8% (active); in experiment [6] it was 46.5%. Further, the growth was -96.3% (active) in [7], -88% (active) in experiment [8], -90.8% (active) in experiment [9] and -92.6% (active) in experiment [10].

As for `Cc1ccc(C)c(COc2cc(NC(=O)c3ccc4c(c3)OCO4)ccc2N(C)S(C)(=O)=O)c1`, the growth is 11.2% in experiment [1]; 5.29% (active) in experiment [2]; 4.74% (active) in experiment [3]; 18.3% in experiment [4]; 12.9% in [5]; 26.8% in experiment [6]. Besides, the growth in experiment [7] is -42.5% (active); in experiment [8], 15.8%; in experiment [9], 36%; in [10], 64.6%.

`Fc1ccc(C(c2ccc(F)cc2)C(Cl)Cl)cc1`: the growth in [1] is 104%; in [2] it was 97.7%; in experiment [3], 96.1%; in [4] it was 101%; in [5], 103%; in experiment [6], 92.2%. The growth is 101% in [7], 106% in [8], 96.3% in experiment [9] and 101% in experiment [10].

`COc1ccc2c(c1)C(=O)/C(=C/c1cccc(OCC(=O)c3ccc([N+](=O)[O-])cc3)c1)CO2`: the growth in [1] was -37.6% (active); in experiment [2] it was 6.81% (active); in experiment [3], 55.5%; in [4], 90.1%; in [5], 22.4%; in experiment [6] it was 22.5%. The growth in experiment [7] is 15.8%; in [8], 46.7%; in [9], -100% (active); in experiment [10], 43.9%.

Take `CN(C)CCOc1cccc(NC2=C(Cl)C(=O)C(Nc3cccc(OCCN(C)C)c3)=C(Cl)C2=O)c1`: the growth in experiment [1] was -78.6% (active); in experiment [2], -80% (active); in experiment [3], 84%; in experiment [4], 6.1% (active); in experiment [5], -93.2% (active); in [6], 5.48% (active). In addition, the growth in [7] is -95.2% (active); in [8] it was -82.2% (active); in experiment [9], -81.5% (active); in [10], -63.9% (active).

As to `CCOC(=O)c1cc(C(=O)c2cc(OC)c(OC)c(OC)c2)n2nc(C)ccc12`, the growth is 25.3% in experiment [1]; 8.05% (active) in experiment [2]; 47.7% in experiment [3]; 54% in [4]; 19.1% in experiment [5]; 30.6% in experiment [6]. For the same compound, the growth is 3.09% (active) in [7], 59% in experiment [8], 31% in experiment [9] and 70.3% in experiment [10].

Consider `O=C1c2ccccc2C(=O)c2c1ccc1c(=O)n(-c3ccccc3C(F)(F)F)nnc21`, for which the growth in experiment [1] is 3.36% (active); in experiment [2] it was 31.5%; in experiment [3], 34.6%; in experiment [4], 18.2%; in [5] it was 17.7%; in experiment [6], 12.9%. The growth in experiment [7] was -94.3% (active); in experiment [8] it was -34.8% (active); in [9], -5.7% (active); in [10] it was 63.5%.

With `COc1cc(C(=O)n2nc(-c3cc(OC)c(OC)c(OC)c3)nc2N)cc(OC)c1OC`, the growth in experiment [1] was 100%; in experiment [2], 82.7%; in [3], 81.9%; in experiment [4] it was 102%; in experiment [5], 97.3%; in [6], 95.7%. Also, the growth in [7] was 94.5%; in experiment [8] it was 102%; in experiment [9], 95.8%; in experiment [10], 97%.

In the case of `S=C1N(c2ccccc2)CN(C2CCCCC2)CN1c1ccccc1`, the growth in experiment [1] is 95.3%; in experiment [2], 99.5%; in [3] it was 90.1%; in experiment [4], 95.3%; in [5], 98.5%; in experiment [6], 84%. For the same compound, the growth is 97.9% in experiment [7], 97.7% in experiment [8], 95.6% in [9] and 104% in experiment [10].

Consider `COc1cc2cc(Oc3ccc(NC(=O)c4cc(C(F)(F)F)cc(C(F)(F)F)c4)cc3)c(C)nc2cc1OC`, for which the growth in experiment [1] is 38.1%; in experiment [2], 49.8%; in [3], 62.1%; in [4], 49.9%; in experiment [5] it was 13.3%; in [6], 17.5%. For the same compound, the growth in [7] was 16.6%; in experiment [8], 33.2%; in experiment [9], 66%; in experiment [10], 84.9%.

Turning to `C(=N\Nc1ncnc2sc3c(c12)CCNC3)/c1cccc2ccccc12`, the growth in experiment [1] is 18.9%; in experiment [2] it was 16.8%; in [3], 62.5%; in experiment [4], 79.1%; in experiment [5] it was 83%; in experiment [6], 76.9%. In addition, the growth was 97.1% in [7], 101% in experiment [8], 50.4% in experiment [9] and 103% in experiment [10].

Regarding `O=C1C=C(Nc2cccc(Br)c2)c2ccccc2C1=O`, the growth in experiment [1] was 22.7%; in [2], 111%; in experiment [3] it was 12%; in experiment [4], 43.6%; in [5], 31.3%; in experiment [6] it was 37.4%. Also, the growth in [7] is 15.8%; in experiment [8], 46.8%; in experiment [9], 37.5%; in experiment [10], 56.7%.

With `CCC(c1ccc(OC)cc1)C(CC)c1ccc(O)c(CN2CCN(C)CC2)c1` (stereo not given), the growth in [1] is 1.58% (active); in experiment [2] it was 12.1%; in [3] it was 56.9%; in experiment [4], 74.5%; in [5] it was 29.8%; in [6], 45.1%. Further, the growth is 4.57% (active) in [7], -30.5% (active) in experiment [8], 46.2% in [9] and -13.2% (active) in experiment [10].

`O=C(N/N=C/c1ccc(Cl)cc1)c1ccc(Cc2n[nH]c(=O)c3cccnc23)cc1`: the growth was 97.1% in experiment [1]; 99.3% in experiment [2]; 84.5% in [3]; 89% in experiment [4]; 103% in experiment [5]; 95.4% in experiment [6]. For the same compound, the growth was 100% in experiment [7], 94.2% in [8], 100% in experiment [9] and 104% in experiment [10].

For `COc1ccc(/C=C2/SC(=S)NC2=O)c(OC)c1OC`, the growth in [1] was 75.6%; in [2], 98.3%; in experiment [3], 77.8%; in [4], 88.2%; in experiment [5], 83.5%; in [6], 75.6%. In addition, the growth in experiment [7] is 73.8%; in experiment [8], 68.6%; in experiment [9], 65.9%; in experiment [10] it was 86.9%.

For `CCCN(CCC)C(=O)[C@H](CC)[C@@H]1CC[C@@H](C)[C@@H]([C@H](C)[C@@H](O)[C@@H](C)C(=O)[C@H](CC)C2O[C@]3(C=C[C@@H](O)[C@]4(CC[C@@](C)([C@H]5CC[C@](O)(CC)[C@H](C)O5)O4)O3)[C@H](C)C[C@@H]2C)O1` (stereo not given in full), the growth is -9.51% (active) in experiment [1]; 7.02% (active) in experiment [2]; -12.8% (active) in experiment [3]; 17.8% in experiment [4]; 21.5% in experiment [5]; 6.69% (active) in experiment [6]. For the same compound, the growth was -92.4% (active) in [7], 14.9% in [8], 1.21% (active) in experiment [9] and 24.2% in experiment [10].

Take `COC(=O)C1(O)NC(=C(C#N)C#N)C(C#N)=C1C(=O)c1ccc(OC)c(OC)c1` (stereo not given): the growth in [1] is 105%; in [2], 99.6%; in experiment [3] it was 94.5%; in experiment [4], 97.1%; in experiment [5] it was 92.5%; in [6], 76.9%. The growth in [7] is 101%; in experiment [8], 99.3%; in experiment [9], 99.4%; in experiment [10] it was 120%.
